Screening results (PubChem BioAssay)
pCIP destab: lowers stability of the mouse p/CIP coactivator protein; Q05BA5; F442A p/CIP-EGFP cells, EGFP fluorescence, 16 h; decrease of EGFP signal, % at 10 µM; 290,000 compounds, 0.01% hits;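 active means EGFP signal decrease of at least 30% at 10 µM or well 3 SD below plate mean, unless failing retest; inactive means the rest, including hits failing retest or dose response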
MPTP inh: inhibitors of mitochondrial permeability transition pore; isolated mouse mitochondria, Ca2+ swelling absorbance, 30 min; inhibition, % at 10 µM; 360,000 compounds, 1.4% hits; AID 602449;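 active means inhibition of 50% or more, scaled per plate between neutral and stimulator controls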;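 further: 0% = DMSO wells given calcium and 100% = 1 mM EGTA wells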
NR3A LBD binder: modulators (binders) of human NR3A ligand-binding domain | NR3A LBD differential scanning fluorimetry, Tm shift; 0% = protein alone, 100% = glycine-bound protein | Tm shift relative to glycine control, % at 25 µM | 340,000 compounds, 2.5% hits | AID 1259313;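 active means melting temperature shift of at least 10% of the positive control shift, at one fixed dose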
beta cell repl: inducers of beta-cell replication in MIN6 cells | MIN6 cells proliferation, ATPlite luminescence, 48 h; cells starved in 0.2% serum; 100% = growth in 10% serum | proliferation, % at 10 µM | 330,000 compounds, 0.29% hits | AID 2380;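 active means compounds whose signal lies at least 3.5 SD above the mean of all wells on their plate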;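 further: 0% = DMSO-treated cells in low-serum medium and 100% = 10% serum control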
FAS-TE inh: blocks the thioesterase domain of human fatty acid synthase. P49327. recombinant FAS-TE, OMFH fluorogenic substrate, fluorescence endpoint. inhibition, % at 15 µM. 360,000 compounds, 0.67% hits. AID 602261;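 active means compounds whose normalised, plate-corrected inhibition of enzyme fluorescence in the single-dose primary screen is 50% or more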;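 further: 0% = DMSO with enzyme and 100% = substrate without enzyme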
Target sequence (P49327 whole entry, looked up, the tested form may be a part): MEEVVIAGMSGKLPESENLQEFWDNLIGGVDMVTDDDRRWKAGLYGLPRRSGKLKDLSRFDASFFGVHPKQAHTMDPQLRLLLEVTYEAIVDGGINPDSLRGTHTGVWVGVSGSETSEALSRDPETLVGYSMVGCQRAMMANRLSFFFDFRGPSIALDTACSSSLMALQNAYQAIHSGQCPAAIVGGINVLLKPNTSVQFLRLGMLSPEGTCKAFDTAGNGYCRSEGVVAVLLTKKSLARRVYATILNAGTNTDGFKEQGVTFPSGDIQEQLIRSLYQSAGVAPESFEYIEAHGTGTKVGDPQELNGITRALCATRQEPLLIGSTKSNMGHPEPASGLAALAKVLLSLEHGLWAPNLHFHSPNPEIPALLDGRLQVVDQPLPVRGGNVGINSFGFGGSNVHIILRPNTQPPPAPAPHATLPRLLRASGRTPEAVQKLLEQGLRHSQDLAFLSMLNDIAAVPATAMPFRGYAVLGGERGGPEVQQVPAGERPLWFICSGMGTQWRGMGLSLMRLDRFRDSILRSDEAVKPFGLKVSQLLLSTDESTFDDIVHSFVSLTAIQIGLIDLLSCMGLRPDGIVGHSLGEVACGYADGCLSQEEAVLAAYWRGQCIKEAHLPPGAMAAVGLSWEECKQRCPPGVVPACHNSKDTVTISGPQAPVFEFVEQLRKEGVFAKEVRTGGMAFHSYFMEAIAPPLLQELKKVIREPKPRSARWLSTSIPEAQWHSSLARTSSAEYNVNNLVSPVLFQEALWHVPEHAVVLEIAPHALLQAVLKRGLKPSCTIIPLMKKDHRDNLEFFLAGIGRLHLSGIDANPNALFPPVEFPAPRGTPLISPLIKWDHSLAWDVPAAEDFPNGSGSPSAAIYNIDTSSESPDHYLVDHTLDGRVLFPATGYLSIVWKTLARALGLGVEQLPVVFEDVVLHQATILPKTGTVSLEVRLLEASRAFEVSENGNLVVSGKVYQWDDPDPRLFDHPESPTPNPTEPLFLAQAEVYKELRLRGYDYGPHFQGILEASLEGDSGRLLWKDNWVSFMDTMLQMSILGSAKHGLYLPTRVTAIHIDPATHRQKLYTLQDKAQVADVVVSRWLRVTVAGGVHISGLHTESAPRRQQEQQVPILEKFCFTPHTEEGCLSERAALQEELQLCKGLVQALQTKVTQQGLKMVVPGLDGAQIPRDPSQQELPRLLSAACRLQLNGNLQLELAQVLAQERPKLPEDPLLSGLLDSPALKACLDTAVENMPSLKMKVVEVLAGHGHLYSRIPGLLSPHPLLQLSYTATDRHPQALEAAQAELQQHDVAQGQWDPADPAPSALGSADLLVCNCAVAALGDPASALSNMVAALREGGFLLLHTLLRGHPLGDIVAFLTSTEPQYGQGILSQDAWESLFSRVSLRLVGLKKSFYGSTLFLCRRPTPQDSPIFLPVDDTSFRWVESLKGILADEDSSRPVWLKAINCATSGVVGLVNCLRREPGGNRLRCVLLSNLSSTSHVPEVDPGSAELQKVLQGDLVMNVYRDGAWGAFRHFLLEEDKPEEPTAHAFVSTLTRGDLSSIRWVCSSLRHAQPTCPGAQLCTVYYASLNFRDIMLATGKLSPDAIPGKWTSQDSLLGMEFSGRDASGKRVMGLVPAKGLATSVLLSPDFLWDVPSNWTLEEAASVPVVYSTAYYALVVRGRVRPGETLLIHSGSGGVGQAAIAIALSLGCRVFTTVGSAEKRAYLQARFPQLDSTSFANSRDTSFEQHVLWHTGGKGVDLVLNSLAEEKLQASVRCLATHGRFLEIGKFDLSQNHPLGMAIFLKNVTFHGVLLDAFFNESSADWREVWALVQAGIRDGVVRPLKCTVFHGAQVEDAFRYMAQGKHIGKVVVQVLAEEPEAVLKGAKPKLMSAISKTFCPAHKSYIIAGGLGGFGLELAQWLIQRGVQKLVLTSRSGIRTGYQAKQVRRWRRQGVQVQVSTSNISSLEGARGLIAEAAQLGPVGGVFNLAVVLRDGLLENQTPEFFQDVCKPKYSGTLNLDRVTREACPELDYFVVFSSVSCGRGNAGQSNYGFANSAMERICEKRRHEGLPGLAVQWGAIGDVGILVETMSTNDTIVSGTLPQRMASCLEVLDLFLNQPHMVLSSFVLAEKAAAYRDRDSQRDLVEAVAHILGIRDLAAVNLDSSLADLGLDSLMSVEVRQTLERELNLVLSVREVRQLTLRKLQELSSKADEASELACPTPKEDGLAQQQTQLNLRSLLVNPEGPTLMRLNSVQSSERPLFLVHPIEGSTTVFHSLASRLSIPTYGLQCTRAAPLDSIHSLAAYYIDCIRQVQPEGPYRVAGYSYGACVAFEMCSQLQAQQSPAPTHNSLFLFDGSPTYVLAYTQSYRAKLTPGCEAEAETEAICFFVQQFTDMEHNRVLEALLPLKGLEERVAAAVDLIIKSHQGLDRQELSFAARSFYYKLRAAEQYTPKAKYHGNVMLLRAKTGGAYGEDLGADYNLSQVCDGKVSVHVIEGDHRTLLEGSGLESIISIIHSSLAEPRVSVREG
MPTP counter: membrane potential counter-screen of mitochondrial pore inhibitors; shares compounds with MPTP inh; isolated mitochondria, Rhodamine 123 fluorescence; inhibition, % at 10 µM; 5,000 compounds, 78% hits; in the data active means inhibition above about 22%;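 further: 0% = DMSO vehicle and 100% = positive control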
MPTP abs DR: dose response confirmation of mitochondrial permeability transition pore inhibitors; IC50, µM; 780 compounds, 58% hits; isolated mitochondria swelling, absorbance; shares compounds with MPTP inh; AID 651561; in the data active means IC50 below about 20 µM
MPTP counter DR: MPTP inhibitor counter-screen activity, dose response. isolated mitochondria counterscreen, fluorescence read-out. 780 compounds, 49% hits. shares compounds with MPTP inh. IC50, µM; in the data active means IC50 below about 80 µM
* = called active by the depositor; i = inactive; . = not tested or not shown. Hits are enriched below; roughly 4.1% of the tested compounds scored in any of these assays.

SMILES	pCIP destab	MPTP inh	NR3A LBD binder	beta cell repl	FAS-TE inh	MPTP counter	others
CN(Cc1ccccc1)CC(O)COc1ccc(CNCc2ccc(Cl)s2)cc1 (stereo not given)	2	91*	-1	-5	-1	-6	MPTP abs DR=8*;MPTP counter DR=36*
O=C(NCc1ccccc1)c1ccc2nnsc2c1	-5	2	-1	-4	1	.
OCCN1CCN(c2nc(-c3ccccc3)c3cc(Cl)ccc3n2)CC1	-17	80*	-1	-4	4	-14	MPTP abs DR=9.2*;MPTP counter DR=>80
CC(C)=NNC(=O)C1=NNC(=O)C1	1	0	1	0	-8	.
c1ccc(CC2CCN(c3ncnc4sccc34)CC2)cc1	9	100*	1	.	24	98*
Cc1ccc(S(=O)(=O)Oc2ccc(/C=C(/NC(=O)c3ccccc3)C(=O)NCC(=O)O)cc2)cc1	-4	-3	1	-1	0	.
COc1ccc(C(CNC(=O)c2ccc(C)c(S(=O)(=O)N3CCCCC3)c2)N2CCCC2)cc1 (stereo not given)	.	1	1	.	-3	.
O=C(Nc1cccc(Cl)c1)O/N=C\c1ccncc1	-9	82*	-1	-1	-4	93*
O=c1[nH]c(-c2ccccc2F)nc2c1sc(=S)n2Cc1ccccc1	14	66*	6	-6	13	69*
O=C(NCCNc1ccc(Cl)cc1[N+](=O)[O-])c1ccccc1F	15	4	0	-2	12	.
O=C(NNC1=C(C(=O)C(F)(F)F)CCC1)c1ccc(Cl)cc1	-8	92*	-27	-4	14	77*
CCOC(=O)c1c(CC(C)C)csc1NC(=O)c1ccccc1C(=O)O	-2	2	-2	-3	1	.
CC(C)Nc1ncnc2c1ncn2[C@H]1CN(CCN2CCOCC2)C[C@@H](CO)O1	.	0	.	.	-8	.
Cc1ccc(NC(=O)C2CCN(S(=O)(=O)c3ccc4c(c3)NC(=O)C(C)S4)CC2)cc1C (stereo not given)	-6	98*	-1	-7	12	89*
CC(=O)c1ccc(NC(=O)Nc2cccc(Cl)c2)cc1	-2	101*	35*	-3	9	88*
O=S(=O)(c1cccs1)N1CCN(CC(O)COc2cc(Cl)ccc2Cl)CC1 (stereo not given)	-36	87*	-16	-4	17	91*
CC1(O)CC(c2ccc(Cl)cc2)=NN1C(=O)c1ccc([N+](=O)[O-])cc1 (stereo not given)	7	73*	-3	-6	26	81*
O=C(Nc1ccc(Cl)cc1)Nc1nnc(CSCc2ccccc2)s1	-8	97*	-6	0	4	60*
CCOC(=O)N/N=C/c1c[nH]c2ccccc12	5	0	-1	1	-10	.
Cc1ccc(C)c(OCC(=O)Nc2nc3ccc([N+](=O)[O-])cc3s2)c1C	-12	76*	-2	-6	29	56*
O=C(Nc1cc(Sc2nc3ccccc3s2)cc([N+](=O)[O-])c1)c1ccccc1F	-8	21	1	-2	32	.
CC(C)(C)C(=O)NC(NC(=S)Nc1sc2c(c1C#N)CCCC2)C(Cl)(Cl)Cl (stereo not given)	-18	94*	16*	-5	31	53*
CN(CC(=O)Nc1cccc(F)c1)CC(=O)Nc1ccccc1[N+](=O)[O-]	-8	78*	0	-4	3	51*
c1ccc(CC[C@@H]2CC[C@@H](CCc3ccccc3)N2)cc1	.	69*	-3	-6	-9	-5	MPTP abs DR=10*;MPTP counter DR=>80
Cc1cccc(NC(=O)c2sc3nc(-c4ccccc4)cn3c2C)n1	-13	-1	-3	-2	4	.
SMILES	pCIP destab	MPTP inh	NR3A LBD binder	beta cell repl	FAS-TE inh	MPTP counter	others
CC1CCC(NC(=O)COc2ccc(C(=O)c3ccccc3)cc2)CC1 (stereo not given)	2	70*	2	0	22	65*
Cc1cc(NC(=O)Nc2ccc(Cl)c(Cl)c2)n(-c2ccccc2)n1	-10	86*	-1	-2	25	87*
CN1CCCCC1(C)C(=O)NCc1cc(Cl)ccc1F (stereo not given)	.	-2	.	.	-8	.
N#Cc1c(NC(=S)NC(=O)Cc2cccs2)sc2c1CCCCC2	3	84*	20*	-6	26	74*
Cn1cccc1C1C=C(c2ccc(C(C)(C)C)cc2)Nc2ncnn21 (stereo not given)	.	82*	9	-8	2	69*
OCc1ccccc1-c1ccc2nncn2c1	.	0	.	.	-9	.
S=C(NCc1cccnc1)Nc1ccc(Oc2ccc(Cl)cc2)cc1	-13	80*	5	-4	14	66*
Cc1ccc(OCc2nc3c4c(ncn3n2)-c2ccccc2CC42CCCC2)cc1	-8	57*	9	-5	18	-8	MPTP abs DR=8.4*;MPTP counter DR=>80
O=c1cc(CO)oc(C(Nc2ccccn2)c2ccc(C(F)(F)F)cc2)c1O (stereo not given)	-2	68*	0	0	6	-14	MPTP abs DR=11*;MPTP counter DR=>80
C=CCc1cccc(/C=N/NC(=O)C(C)Nc2ccc(C)cc2)c1O (stereo not given)	-4	80*	7	-3	17	62*
CC(=O)c1c(C)[nH]c(C(=O)OCC(=O)Nc2ccc(Cl)cc2[N+](=O)[O-])c1C	-7	91*	-14	0	15	93*
O=C(Nc1cc(Cl)cc(Cl)c1)c1cccc(OC(F)F)c1	-10	96*	25*	-6	38	96*
O=C(Nc1ccccc1)c1cc(C2CCCCN2C(=O)c2cccs2)on1 (stereo not given)	.	1	.	.	4	.
CC(C)C(=O)Nc1cccc(NC(=S)NC(=O)c2ccc(Cl)cc2)c1	-21	17	-9	-6	12	.
Fc1ccc(NC(=S)Nc2ccc(F)c(Cl)c2)cc1Cl	14	92*	12*	-5	43	89*
O=C(Nc1ccc(Cl)c(Cl)c1)O/N=C/c1ccncc1	-2	104*	29*	0	8	78*
COc1ccc(-c2nn(-c3ccccc3)cc2CNC[C@H]2O[C@@H](n3cnc4c(=O)[nH]c(N)nc43)[C@H](O)[C@@H]2O)cc1	.	-1	.	.	-2	.
COc1cc(NS(=O)(=O)c2ccc(NC(=S)NC(=O)c3sc4ccccc4c3Cl)cc2)nc(OC)n1	-3	0	-2	.	-4	.
O=C(NCCCN1CCC(Cc2ccccc2)CC1)C1CCN(S(=O)(=O)N2CCOCC2)CC1	-12	88*	2	.	-8	5	MPTP abs DR=i;MPTP counter DR=61*
CC(C)CCCCCCCCCCCCC(=O)NCC(=O)NC1C(O)C(O)C(Nc2ncnc3nc[nH]c23)OC1C(O)CO (stereo not given)	.	2	-5	.	-10	.
